# Data taken from PubChem BioAssay (EPA / NIEHS).
# Activity calls are given as the source filed them. How the source made its calls: active means hit-call score of the fitted dose curve at least 0.9, where 1 is the maximum; inactive means score below 0.9.
# Assay: BSK_hDFCGF_SRB: Viability Assessment in the BioMAP Diversity Plus: hDFCGF Assay (AID 2283061);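 further: cells exposed to compound for 24 h before the read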
# Conditions: primary human foreskin fibroblasts
# Method: BSK_hDFCGF is a cell-based, multiplexed-readout assay that uses foreskin fibroblast, a human skin primary cell, with measurements taken at 24 hours after chemical dosing in a 96-well plate.BSK_hDFCGF_SRB is an assay component measured in the BSK_hDFCGF assay. It measures 0.1% sulforhodamine related to cell death using Sulforhodamine staining technology.Data from the assay component BSK_hDFCGF_SRB was analyzed into 1 assay endpoint. This assay endpoint, BSK_hDFCGF_SRB, was analyzed with bidirectional fitting relative to DMSO as the negative control and baseline of activity. Using a type of viability reporter, gain or loss-of-signal activity can be used to understand changes in the signaling. Furthermore, this assay endpoint can be referred to as a primary readout, because this assay has produced multiple assay endpoints where this one serves a signaling function. To generalize the intended target to other relatable targets, this assay endpoint is annotated to the cell morphology intended target family, where the subfamily is cell conformation.
# The levels of cell surface (or secreted, indicated by the prefix "s") biomarker endpoints were measured by ELISA. Overt cytotoxicity to cells in confluent adherent cultures (all systems other than the BT system) was assessed by measuring total protein levels using sulforhodamine B (SRB) staining in parallel cultures at the time of biomarker measurements, indicated as SRB endpoints. For proliferation assays for adherent cell types, individual cell types are cultured at sub-confluence and relative cell numbers quantified by SRB staining at time points optimized for each system (48 h: 3C and CASM3C systems; 72 h: BT and HDF3CGF systems; 96 h: SAg system). SRB was performed by staining cells with 0.1% SRB after fixation with 10% TCA and reading wells at 560 nm.Viability and proliferation of PBMC (T cells) was quantified by Alamar Blue reduction for the SAg and BT systems. For PBMC viability (referred to as PBMC Cytotoxicity within the assay endpoint names), cells were plated (75,000/well in a 96-well plate) and then chemical samples added for 1 h before addition of activators, SEB and TSST-1 (20 ng/mL final concentration each). Cells were incubated for 90 h. Then, Alamar Blue (20 uL/well) (Invitrogen, Cat DAL1100) was added for 6 h, and the plates were read with a fluorescence microplate reader at 546/580 nm (excitation/emission). For PBMC proliferation, cells were plated and activated as above but incubated for only 16 h prior to addition of Alamar Blue. Plates were read after 6 h.
SMILES,outcome,AC50
CCCCCCOCCO,inactive,–
Cc1ccc(C(C)C)c(O)c1,inactive,–
Cc1nc(-c2ccc3c(c2)CCN(CCC2CCC(NC(=O)/C=C/c4ccc(F)cc4)CC2)CC3)no1 (stereo not given),inactive,–
CC(=O)OCCOCCOCCOC(C)=O,inactive,–
CCOC(=O)CCC(=O)OCC,inactive,–
FC(F)(F)C(F)(F)C(F)(F)C(F)(F)C(F)(F)C(F)(F)CCI,inactive,–
CCCCOC(=O)CCCCCCCCC(=O)OCCCC,inactive,–
CC1(C)NC(=O)NC1=O,inactive,–
CCCCCCC(=O)OCC,inactive,–
Cc1ccc(C)c(C)c1,inactive,–
NCC1(Cc2noc(=O)[nH]2)CCCCC1,inactive,–
C1CCC(SSC2CCCCC2)CC1,–,32.2 µM (active)
NCCO,inactive,–
O=c1c(O)c(-c2ccc(O)c(O)c2)oc2cc(O)cc(O)c12,–,12.2 µM (active)
OC[C@@H](O)[C@@H](O)[C@H](O)[C@H](O)CO,inactive,–
O=C(O)CCCCC(=O)O,inactive,–
CCNc1cccc(C)c1,inactive,–
COc1cc(C=O)ccc1O,inactive,–
O=C(OCCCCCOC(=O)c1ccccc1)c1ccccc1,inactive,–
Cc1cccc(Nc2cc(Cl)nc(SCC(=O)O)n2)c1C,inactive,–

SMILES,outcome,AC50
CCCCCCCCCCCC(=O)OC,inactive,–
CCOC(=O)C(C)(C)Oc1ccc(Cl)cc1,inactive,–
COc1ccc(S(=O)(=O)N2C(=O)[C@@](c3ccccc3OC)(N3C[C@H](O)C[C@H]3C(=O)N(C)C)c3cc(Cl)ccc32)c(OC)c1,–,26.5 µM (active)
CN1CCCC1=O,inactive,–
Cc1cccc(C)c1O,inactive,–
CCCCCCCCCCCCCCCCCC(=O)O,inactive,–
CCCCC(CC)COC(=O)CC(C(=O)OCC(CC)CCCC)S(=O)(=O)O (stereo not given),–,24.4 µM (active)
CCOc1ccc2c(c1)C(C)=CC(C)(C)N2,inactive,–
COC(=O)c1ccc(O)cc1,inactive,–
Cc1cccc([N+](=O)[O-])c1C,inactive,–
Cc1c(C(=O)O)c(O)cc2c1C(=O)c1c(O)c([C@@H]3O[C@H](CO)[C@@H](O)[C@H](O)[C@H]3O)c(O)c(O)c1C2=O,inactive,–
Cc1cc(NC(=O)C(=O)O)cc(C)c1Oc1ccc(O)c2c1CCC2,inactive,–
Cc1cc(=O)[nH]c(=S)[nH]1,inactive,–
CC(C)(C)c1cc(O)c(C(C)(C)C)cc1O,inactive,–
CC(=O)Oc1ccccc1C(=O)O,inactive,–
O=C(O)Cc1ccccc1Nc1c(Cl)cccc1Cl,inactive,–
COc1ccc(C)cc1N,inactive,–
CC(=O)OC/C=C(\C)CCC=C(C)C,inactive,–
CCCc1cc(=O)[nH]c(=S)[nH]1,inactive,–
COc1ccc2c(c1)c(CC(=O)O)c(C)n2C(=O)c1ccc(Cl)cc1,inactive,–
